Source: PubChem BioAssay (National Center for Advancing Translational Sciences (NCATS))
TDP1 block: blocks human tyrosyl-DNA phosphodiesterase 1 | 350,000 tested, 0.28% active | Potency, µM (titrated, usually from 130 µM), for the others: at the highest dose activity change, negative = inhibition, actives largely listed as inhibitors | recombinant TDP1, AlphaScreen DNA substrate cleavage | Q9NUW8; note: nearly all actives have a fitted effect of over 40% in size
Target sequence (Q9NUW8 whole entry, looked up): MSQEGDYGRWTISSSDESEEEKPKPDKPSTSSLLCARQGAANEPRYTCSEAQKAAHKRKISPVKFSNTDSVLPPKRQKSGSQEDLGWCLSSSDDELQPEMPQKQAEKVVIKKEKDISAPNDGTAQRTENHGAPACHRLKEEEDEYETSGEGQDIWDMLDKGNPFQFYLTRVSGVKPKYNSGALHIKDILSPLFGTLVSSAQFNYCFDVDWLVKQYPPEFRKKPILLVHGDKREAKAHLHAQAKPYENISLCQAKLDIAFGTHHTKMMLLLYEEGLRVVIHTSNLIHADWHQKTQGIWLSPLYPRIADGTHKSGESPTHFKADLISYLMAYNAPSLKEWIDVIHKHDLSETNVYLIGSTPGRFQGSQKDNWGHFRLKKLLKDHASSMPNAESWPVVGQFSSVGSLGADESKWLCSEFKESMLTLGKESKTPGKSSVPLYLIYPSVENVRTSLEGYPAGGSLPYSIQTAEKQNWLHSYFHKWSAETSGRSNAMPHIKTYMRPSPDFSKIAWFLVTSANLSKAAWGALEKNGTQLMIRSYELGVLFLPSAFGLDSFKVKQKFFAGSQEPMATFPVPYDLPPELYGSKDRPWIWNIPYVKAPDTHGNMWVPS
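E. coli-derived human Tdp1, 1 nM final. Cpd preinc 15 min RT; substrate 15 nM final, 5 min RT; AS bead mix 10 ug/ml final, 10 min RT. Signal loss = tyrosine-FITC cleavage. No-enzyme wells = max signal.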
GCN5L2 inh: blocks human GCN5L2 histone acetyltransferase. Q92830. GCN5L2 HAT assay, ThioGlo1 CoA-SH fluorescence. Potency, µM (titrated, usually from 58.9 µM), for the others: at the highest dose activity change, negative = inhibition, actives largely listed as inhibitors. 390,000 tested, 0.21% active. AID 504327
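Fluorescence readout, Ex340nm/Em540nm: ThioGlo1 (50uM final) reacts with free CoA thiol released as 20nM GCN5L2 acetylates H3(1-25) peptide (75uM) using acetyl-CoA (70uM). Compound and enzyme sat 15 min beforehand; 20 min room-temperature reaction.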
BLM inh-1: inhibitors of human Bloom syndrome helicase BLM; recombinant BLM DNA unwinding, fluorescence dequenching; Potency, µM (highest dose often 56.1 µM), without a hit: at the top dose activity change, negative = inhibition, hits mostly inhibitors; 350,000 tested, 0.2% active; P54132; AID 2528;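 note: plate controls were vehicle for no effect and no enzyme for full effect; nearly all actives have a fitted effect of over 35% in size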
Lamin A splicing: modulators of lamin A splicing. AID 1487. HeLa LMNA splicing GFP/RFP minigene ratio, 48 h. Potency, µM (top dose mostly 46.1 µM), without a hit: top-dose ratio change, negative = inhibition, actives largely listed as inhibitors. 200,000 tested, 0.01% active; active = well fitted inhibition curve with a large enough effect in the signal ratio, with a control signal flat, not every such curve was filed as active; inconclusive = small, poorly fitted or top-dose-only effect, or effect the other way, or a change in a side signal; the % refers to the signal ratio
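S3 HeLa cells stably expressing lamin A-EGFP splicing minigene plus DsRed2, 600 cells/well, 48 h compound exposure at 37C. Laser-scanning cytometry; analysed as GFP (500-530 nm)/RFP (575-640 nm) total intensity ratio; 0.5% DMSO vehicle.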
APE1 inh-1: blocks human APE1 abasic DNA cleavage | P27695 | recombinant APE1, TAMRA/BHQ-2 abasic DNA cleavage fluorescence | Potency, µM (top dose mostly 65.8 µM), inactives show at the highest dose activity change, negative = inhibition, usual class: inhibitors | 350,000 tested, 0.35% active | AID 2517;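 note: plate controls were vehicle for no effect and reference inhibitor for full effect; nearly all actives have a fitted effect of over 55% in size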
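Quantitative HTS: incision of a TAMRA/BHQ-2 double-stranded substrate bearing a tetrahydrofuran abasic site by 0.75 nM APE1 raises fluorescence. Substrate 50 nM final, added after 15 min compound preincubation at room temperature; progress as third-minus-first kinetic read difference.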
RECQ1 inh-1: RECQ1 (human) helicase inhibition; P46063; RECQ1 DNA unwinding, red fluorescence kinetic read; Potency, µM (titrated, usually from 57.3 µM), for the others: at the highest dose activity, negative = inhibition, most hits filed as inhibitors; 240,000 tested, 0.54% active; AID 2549;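 note: plate controls were vehicle for no effect and no enzyme for full effect; nearly all actives have a fitted effect of over 30% in size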
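50 nM RECQ1T1 preincubated 15 min with compound in Tris pH 8.0 buffer with MgCl2, DTT, Tween-20 and 2.5 ug/ml poly(dI-dC); started with 200 nM TAMRA/BHQ-2 forked duplex and 2 mM ATP. Unwinding read as fluorescence (525/598 nm), two reads 2 h apart.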
DNA dye displace: counter-screen for APE1 inhibitors: DNA dye displacement. 480 tested, 7% active. shares compounds with APE1 inh-1. Potency, µM (top dose mostly 28.5 µM), for inactives: at the highest dose activity change, negative = inhibition, most hits filed as inhibitors. DNA fluorescent dye displacement counterscreen, fluorescence;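 note: loss of thiazole orange fluorescence as the dye is displaced from duplex DNA; 0% = ThO with dsDNA and no compound and -100% = ThO without dsDNA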
Endo IV inh: counter-screen for APE1 inhibitors: inhibitors of E. coli endonuclease IV. AID 2565. 560 tested, 4% active. E. coli Endo IV, fluorogenic AP-site DNA cleavage. Potency, µM (titrated, usually from 27.1 µM), without a hit: at the highest dose activity change, negative = inhibition, actives largely listed as inhibitors. shares compounds with APE1 inh-1;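 note: plate controls were uninhibited enzyme wells for no effect and no enzyme buffer wells for full effect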
APE1 inh-2: confirmation of inhibitors of human APE1 endonuclease; shares compounds with APE1 inh-1; purified APE1, fluorogenic abasic-site DNA cleavage; Potency, µM (highest dose often 57.1 µM), for inactives: at the highest dose activity change, negative = inhibition, actives largely listed as inhibitors; 750 tested, 44% active; note: nearly all actives have a fitted effect of over 30% in size
APE1 FP inh: displaces DNA from human APE1 in FP assay. APE1 binding to TAMRA-labelled double-stranded DNA, fluorescence polarization displacement. AID 2573. shares compounds with APE1 inh-1. 480 tested, 7% active. Potency, µM (series often up to 28.5 µM), without a hit: at the top dose activity, negative = inhibition, usual class: inhibitors
BLM inh-2: BLM (human) helicase inhibition, confirmation | BLM DNA unwinding, fluorescence quenching, biochemical | 220 tested, 40% active | Potency, µM, for inactives: max response, negative = inhibition, usual class: inhibitors | shares compounds with BLM inh-1;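 note: strand separation dequenches TAMRA so unwinding raises red fluorescence; series mostly up to about 69 µM; nearly all actives have a fitted effect of over 45% in size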
RECQ1 inh conf: confirmation of human RECQ1 helicase inhibitors; shares compounds with RECQ1 inh-1; RECQ1 helicase DNA unwinding, fluorescence; Potency, µM (top dose mostly 229 µM), for the others: top-dose activity change, negative = inhibition, most hits filed as inhibitors; 610 tested, 28% active; AID 2708; note: nearly all actives have a fitted effect of over 45% in size
RECQ1 ADP FP: counter-screen for RECQ1 inhibitors: ADP displacement; shares compounds with RECQ1 inh-1; ADP fluorescence polarization displacement counterscreen; Potency, µM (highest dose often 228 µM), without a hit: at the top dose activity change, negative = inhibition, hits mostly inhibitors; 530 tested, 27% active; note: nearly all actives have a fitted effect of over 45% in size
RECQ1 inh-2: RECQ1 helicase inhibition confirmed, round 2 | shares compounds with RECQ1 inh-1 | recombinant RECQ1 DNA unwinding, red fluorescence | Potency, µM (highest dose often 119 µM), for inactives: at the highest dose activity, negative = inhibition, actives largely listed as inhibitors | 1,100 tested, 15% active | AID 504841; note: nearly all actives have a fitted effect of over 50% in size
Starred values were filed as active, the others as inactive; ? = inconclusive; . = no result given; ! = not active in a repeat; [ ] = dose if it differs, or a comment. An excerpt weighted towards active compounds, which were near 0.9% of everything screened. Unless noted, calls come from the whole dose curve; as a rule, active = well fitted curve in the direction sought with a large enough effect; inconclusive = small, poorly fitted or top-dose-only effect, or another doubt; inactive = no such curve, though single readings can be large; an effect the other way counts as inactive or inconclusive. Unless noted, % is set by controls: 0 for no effect and ±100 for the full control effect; potency is the fitted concentration of half-maximal effect.

SMILES	TDP1 block	GCN5L2 inh	BLM inh-1	Lamin A splicing	APE1 inh-1	RECQ1 inh-1	RECQ1 inh conf	RECQ1 ADP FP	others
CC(C)c1ccc(NC(=O)c2ccc(F)c(S(=O)(=O)N3CCc4ccccc4C3)c2)cc1	7%	-2%	-12%	?	.	.	.	.
O=c1cc(-c2ccc(O)c(O)c2)oc2cc(O)cc(O)c12	11%	-4%	35µM*!	?	5µM*	13µM*	?	.	RECQ1 inh-2=3.2µM*
CCCCC(=O)N/N=C/c1c(O)n(Cc2ccco2)c(=O)[nH]c1=O	4%	-1%	3%	-10%	-11%	32µM*	.	.	RECQ1 inh-2=-13%
CC1CCCC(C)N1c1nnc(NC(=O)Cn2c(=O)oc3ccccc32)s1 (stereo not drawn)	1%	-29%	-2%	?	4%	-6%	.	.
O=c1oc2ccccc2c(O)c1C(c1ccccn1)c1c(O)c2ccccc2oc1=O	9%	-12%	-15%	?	?	7.9µM*	.	.	RECQ1 inh-2=?
Cc1cccn2c(=O)c(C=Nc3ccccc3)c(NCc3ccco3)nc12	1%	-6%	0%	1%	?	?	.	.	RECQ1 inh-2=12%
c1ccc(C2CO2)cc1 (stereo not drawn)	11%	.	.	.	26%	1%	.	.
CCCCn1c(=O)c(C=Nc2ccc(Cl)cc2)c(O)n(Cc2ccco2)c1=O	-5%	-15%	-15%	3%	?	-26%	.	.
NCCCCC(NC(CCc1ccccc1)C(=O)O)C(=O)N1CCCC1C(=O)O (stereo not drawn)	10%[56.1 µM]	15%	-8%	.	1%	-6%	.	.
COC1=CC(=O)OC(CCc2ccccc2)C1 (stereo not drawn)	15%	.	.	.	-7%	-14%	.	.
O=C(CN1C(=O)S/C(=C\C=C\c2ccccc2)C1=O)Nc1ccccc1C(=O)O	5%	-10%	-8%	.	1%	-13%	112µM*	-15%
C[C@@H](N)[C@@H](O)c1ccc(O)c(O)c1	?	2%	1%	?	.	2.5µM*	26%	?	DNA dye displace=5%[57.1 µM];Endo IV inh=53%[57.1 µM];APE1 inh-2=2%;APE1 FP inh=-2%[57.1 µM]
OC[C@@H](O)[C@H]1O[C@@H]2O[C@H](C(Cl)(Cl)Cl)O[C@@H]2[C@H]1O	.	.	.	.	-6%	.	.	.
CC(O)C(C)OC(=O)[C@@H]1C[C@@H]2c3cccc4c3c(cn4C(C)C)C[C@H]2N(C)C1 (stereo partly drawn)	12%[56.1 µM]	?	.	-22%	3%	35µM*!	.	.	RECQ1 inh-2=56µM*
CCC(C)NC(=O)c1c(N)n(CCCOC)c2nc3ccccc3nc12 (stereo not drawn)	-8%	-13%	?	?	-10%	?	.	.	RECQ1 inh-2=-11%
CN1C(=O)[C@]23CC4=CC=C[C@H](O)[C@H]4N2C(=O)[C@@]1(CO)SS3	6%	-12%	-2%	.	-2%	9%	.	.
CC(N)[C@H](O)c1ccc(O)c(O)c1 (stereo partly drawn)	?	-9%	.	?	1µM*	6.3µM*	31%	13µM*	DNA dye displace=-11%[57.1 µM];Endo IV inh=43%[57.1 µM];APE1 inh-2=-6%;APE1 FP inh=-3%[57.1 µM]
CCC(C)NC(=O)c1c(N)n(CC2CCCO2)c2nc3ccccc3nc12 (stereo not drawn)	0%	-15%	?	6%	-3%	?	.	.	RECQ1 inh-2=-28%
CC(C)C1C(=O)N2CCC[C@H]2[C@]2(O)O[C@](NC(=O)[C@@H]3C=C4c5cccc6[nH]cc(c56)C[C@H]4N(C)C3)(C(C)C)C(=O)N12 (stereo partly drawn)	12%	-12%	.	.	-3%	-27%	.	.
CCc1ccc(N2C(=O)CC(=O)NC2=O)cc1	.	-6%	1%	.	39%	.	.	.
C[C@H](N)[C@H](O)c1ccc(O)c(O)c1	?	-12%[21.4 µM]	-18%[21.4 µM]	?	0.79µM*	1.8µM*	28%[69.1 µM]	11µM*	DNA dye displace=3%;Endo IV inh=27%;APE1 inh-2=6%[24.4 µM];APE1 FP inh=-16%
C[C@]12C=CC(=O)C=C1CC[C@@H]1[C@@H]2CC[C@]2(C)OC(=O)CC[C@@H]12	.	.	.	.	19%	.	.	.
CCC12CCN(Cc3ccc(F)cc3)CC1Oc1c(O)cccc12 (stereo not drawn)	.	.	.	.	20%	.	.	.
CC(C)CCNC(=O)c1c(N)n(CC2CCCO2)c2nc3ccccc3nc12 (stereo not drawn)	-2%	-6%	?	17%	?	?	.	.	RECQ1 inh-2=-20%
CCSC(=O)Cl	15%	.	.	.	0%	-2%	.	.
CCCCn1c(NS(=O)(=O)c2ccccc2)c(C(=O)OCC)c2nc3ccccc3nc21	0%	25µM*	1.4µM*	9%	3%	-3%	.	.	BLM inh-2=-10%
CN(C)[C@@H]1C(=O)C(C(N)=O)=C(O)[C@]2(O)C(=O)C3=C(O)c4c(O)cccc4[C@@](C)(O)[C@H]3[C@H](O)[C@@H]12	.	?	-11%[21.4 µM]	?	?	13µM*	63%[69.1 µM]	45µM*
